Experimental data: PubChem BioAssay AID1159580 (chemical genetic matrix, 2015)
“And” between values parts separate entries of the source, which are not always exact repeats. Equal entries are not always repeated. About 2,000 (36%) of roughly 5,500 compounds were called active. Not shown: some 18% with an inconclusive outcome. No stated cut-off is given here; in the data, active means normalized growth mostly below about 0.91 (no sharp cut-off); inconclusive means no clear call, values can overlap the other calls; inactive means mostly above about 0.92. This is one part of the list.

Assay: chemical genetic growth profiling, strain panel (AID 1159580);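 further: tested at 20 µM; growth read once vehicle control cultures reached saturation at 30 °C; 1 = growth at the plate median or of vehicle wells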
Settings: S. cerevisiae deletion strains, growth OD

Measured: normalized growth

CC(=O)NCc1c(I)c(NC(C)=O)c(I)c(C(=O)O)c1I
inactive: locus YAL013W, strain DEP1, stronger effect = lower value 0.997 | locus YAL021C, strain ccr4, stronger effect = lower value 0.989 | locus YAL026C, strain drs2, stronger effect = lower value 0.997 | locus YAL030W, strain snc1, stronger effect = lower value 1 | locus YBL061C, strain skt5, stronger effect = lower value 0.994 | locus YBR009C, strain hhf1, stronger effect = lower value 0.991 | locus YBR021W, strain FUR4, stronger effect = lower value 1.02 | locus YBR023C, strain chs3, stronger effect = lower value 0.993 | locus YBR171W, strain sec66, stronger effect = lower value 0.995 | locus YBR229C, strain ROT2, stronger effect = lower value 0.999 | locus YBR231C, strain swc5, stronger effect = lower value 1 | locus YBR279W, strain paf1, stronger effect = lower value 0.989 | locus YCL011C, strain gbp2, stronger effect = lower value 1 | locus YCL016C, strain dcc1, stronger effect = lower value 0.993 | locus YCL029C, strain bik1, stronger effect = lower value 0.982 | locus YCL061C, strain MRC1, stronger effect = lower value 0.983 | locus YCL069W, strain vba3, stronger effect = lower value 1 | locus YCR088W, strain abp1, stronger effect = lower value 1 | locus YDL005C, strain med2, stronger effect = lower value 1 | locus YDL035C, strain GPR1, stronger effect = lower value 1.01 | locus YDL040C, strain nat1, stronger effect = lower value 1 | locus YDL074C, strain BRE1, stronger effect = lower value 0.982 | locus YDL101C, strain DUN1, stronger effect = lower value 0.991 | locus YDL134C, strain PPH21, stronger effect = lower value 0.999 | locus YDL185W, strain tfp1, stronger effect = lower value 0.959 | locus YDL192W, strain arf1, stronger effect = lower value 0.99 | locus YDR001C, strain nth1, stronger effect = lower value 1.01 | locus YDR069C, strain doa4, stronger effect = lower value 0.999 | locus YDR101C, strain arx1, stronger effect = lower value 0.996 | locus YDR137W, strain rgp1, stronger effect = lower value 1.01 | locus YDR150W, strain NUM1, stronger effect = lower value 0.995 | locus YDR159W, strain sac3, stronger effect = lower value 0.99 | locus YDR162C, strain NBP2, stronger effect = lower value 0.997 | locus YDR195W, strain ref2 0.989 | locus YDR297W, strain sur2, stronger effect = lower value 0.995 | locus YDR318W, strain mcm21, stronger effect = lower value 0.984 | locus YDR334W, strain swr1, stronger effect = lower value 0.999 | locus YDR335W, strain msn5, stronger effect = lower value 1.01 | locus YDR388W, stronger effect = lower value 0.998 | locus YDR392W, strain spt3, stronger effect = lower value 0.957 | locus YDR502C, strain sam2, stronger effect = lower value 1 | locus YEL003W, strain gim4, stronger effect = lower value 1.01 | locus YEL037C, strain rad23, stronger effect = lower value 1 | locus YEL061C, strain CIN8 (second series), stronger effect = lower value 1 | locus YEL061C, strain CIN8, stronger effect = lower value 0.997 | locus YER015W, strain faa2, stronger effect = lower value 0.987 | locus YER016W, strain bim1, stronger effect = lower value 1 | locus YER110C, stronger effect = lower value 0.996 | locus YER111C, strain swi4, stronger effect = lower value 0.994 | locus YER155C, strain BEM2 (second series), stronger effect = lower value 1.01 | locus YER155C, strain BEM2, stronger effect = lower value 0.998 | locus YER167W, strain BCK2, stronger effect = lower value 1 | locus YFR010W, strain ubp6, stronger effect = lower value 0.998 | locus YGL078C, strain dbp3, stronger effect = lower value 1 | locus YGL086W, strain mad1, stronger effect = lower value 1.02 | locus YGL167C, strain pmr1, stronger effect = lower value 0.992 | locus YGL173C, strain kem1, stronger effect = lower value 0.995 | locus YGL227W, strain vid30, stronger effect = lower value 1 | locus YGL240W, strain doc1, stronger effect = lower value 0.986 | locus YGL248W, strain PDE1, stronger effect = lower value 1.01 | locus YGL253W, strain hxk2, stronger effect = lower value 0.996 | locus YGR078C, strain PAC10, stronger effect = lower value 1 | locus YGR135W, strain pre9, stronger effect = lower value 0.997 | locus YGR229C, strain SMI1, stronger effect = lower value 1 | locus YGR252W, strain gcn5, stronger effect = lower value 1.16 | locus YHR013C, strain ard1, stronger effect = lower value 0.997 | locus YHR027C, strain rpn1, stronger effect = lower value 1.01 | locus YHR030C, strain SLT2, stronger effect = lower value 0.996 and 1.01 | locus YHR079C, strain IRE1 (second series), stronger effect = lower value 0.992 | locus YHR079C, strain IRE1, stronger effect = lower value 1.02 | locus YHR094C, strain hxt1, stronger effect = lower value 0.98 | locus YHR129C, strain ARP1, stronger effect = lower value 0.997 | locus YHR142W, strain chs7, stronger effect = lower value 1.02 | locus YHR200W, strain rpn10, stronger effect = lower value 0.988 | locus YIL066C, strain RNR3, stronger effect = lower value 1 | locus YIL073C, strain SPO22, stronger effect = lower value 0.986 | locus YIL125W, strain kgd1, stronger effect = lower value 0.99 | locus YIR030C, strain dcg1, stronger effect = lower value 0.993 | locus YJL092W, strain hpr5, stronger effect = lower value 0.998 | locus YJL095W, strain BCK1 (second series), stronger effect = lower value 1 | locus YJL095W, strain BCK1, stronger effect = lower value 0.98 and 1.02 | locus YJL115W, strain asf1, stronger effect = lower value 0.993 | locus YJL129C, strain trk1, stronger effect = lower value 0.995 | locus YJL134W, strain LCB3, stronger effect = lower value 1 | locus YJL154C, strain vps35, stronger effect = lower value 1 | locus YJL164C, strain tpk1, stronger effect = lower value 0.996 | locus YJL166W, strain qcr8, stronger effect = lower value 0.991 | locus YJL168C, strain set2, stronger effect = lower value 0.992 | locus YJL187C, strain SWE1 (second series), stronger effect = lower value 0.987 | locus YJL187C, strain SWE1, stronger effect = lower value 1.02 | locus YJR043C, strain POL32, stronger effect = lower value 0.982 | locus YJR066W, strain TOR1, stronger effect = lower value 0.974
